Results filed as inconclusive are left out. Active and inactive are the calls of the source. Calls come from the whole dose curve; as a rule, active = well fitted curve in the direction sought with a large enough effect in the repeat runs; inconclusive = weak or mixed curves; inactive = no such curve, though single readings can be large; an effect the other way counts as inactive or inconclusive.
Tests used:
[1] = qHTS RealTime-Glo MT Cell Viability Assay in HEK293 cells - 16 hour (AID 1224872); note: potency is the fitted concentration of half-maximal effect; nearly all actives have a fitted effect of over 50% in size
In short: (§1)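 Quantitative high-throughput screen of the Tox21 10K library in HEK293: cells and RealTime-Glo reagents plated together, compound added at 5 h, luminescence monitored through 40 h at 37 C.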

[2] = qHTS RealTime-Glo MT Cell Viability Assay in HEK293 cells - 40 hour (AID 1224874); details: RealTime-Glo luminescence; max response: hits give low values; note: nearly all actives have a fitted effect of over 50% in size; note: potency is the fitted concentration of half-maximal effect; for max response: % is set by controls: 0 for no effect and ±100 for the full control effect
In short: (§2)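 Luminescence, which tracks viable cell number through reduction of the prosubstrate to a NanoLuc substrate, was read over continuous 37 C culture. Cells (600/well) were premixed with reagent and rested 5 h before 23 nL of compound in DMSO was pinned.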

[3] = A CellTox Green Cytotoxicity Assay to monitor cytotoxicity in HEK293 cells - 24 hour (AID 1224875); note: nearly all actives have a fitted effect of over 45% in size; note: potency is the fitted concentration of half-maximal effect; for activity change: series mostly up to about 77 µM; % is set by controls: 0 for no effect and ±100 for the full control effect
In short: (§3)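 Fluorescence from a DNA-binding dye excluded by viable cells was measured repeatedly in the same HEK293 wells (600 cells/well) during continuous compound exposure at 37 C. Each assay gives one read point: 0, 8, 16, 24, 32 or 40 h.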

[4] = A CellTox Green Cytotoxicity Assay to monitor cytotoxicity in HepG2 cells - 16 hour (AID 1224876); note: nearly all actives have a fitted effect of over 45% in size; note: potency is the fitted concentration of half-maximal effect
In short: (§4)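 Real-time cytotoxicity: fluorescence of a cell-impermeant cyanine dye binding DNA of dead HepG2 cells, measured repeatedly (0–40 h) during compound exposure at 37 C. Cells seeded 600/well with reagent, dosed after 5 h.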

[5] = qHTS RealTime-Glo MT Cell Viability Assay in HepG2 cells - 32 hour (AID 1224877); note: nearly all actives have a fitted effect of over 55% in size; note: potency is the fitted concentration of half-maximal effect
In short: (§5)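 Compound treatment began 5 h after plating HepG2 cells (600/well) with NanoLuc luciferase and prosubstrate. Plates stayed at 37 C for 40 h; luminescence was captured at six time points, 0 h through 40 h.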

[6] = A CellTox Green Cytotoxicity Assay to monitor cytotoxicity in HepG2 cells - 24 hour (AID 1224878); note: nearly all actives have a fitted effect of over 45% in size; note: potency is the fitted concentration of half-maximal effect
In short: as §4

[7] = A CellTox Green Cytotoxicity Assay to monitor cytotoxicity in HepG2 cells - 40 hour (AID 1224879); note: nearly all actives have a fitted effect of over 40% in size; note: potency is the fitted concentration of half-maximal effect
In short: as §4

[8] = A CellTox Green Cytotoxicity Assay to monitor cytotoxicity in HEK293 cells - 32 hour (AID 1224881); note: nearly all actives have a fitted effect of over 40% in size; note: potency is the fitted concentration of half-maximal effect
In short: as §3

[9] = A CellTox Green Cytotoxicity Assay to monitor cytotoxicity in HepG2 cells - 0 hour (AID 1224882); note: % is set by controls: 0 for no effect and ±100 for the full control effect; nearly all actives have a fitted effect of over 35% in size
In short: as §4

[10] = qHTS RealTime-Glo MT Cell Viability Assay in HepG2 cells - 16 hour (AID 1224885); note: nearly all actives have a fitted effect of over 50% in size; note: potency is the fitted concentration of half-maximal effect
In short: as §5

[11] = qHTS RealTime-Glo MT Cell Viability Assay in HEK293 cells - 24 hour (AID 1224886); note: nearly all actives have a fitted effect of over 50% in size; note: potency is the fitted concentration of half-maximal effect
In short: as §1

[12] = qHTS RealTime-Glo MT Cell Viability Assay in HEK293 cells - 8 hour (AID 1224887); note: nearly all actives have a fitted effect of over 50% in size; note: potency is the fitted concentration of half-maximal effect
In short: as §2

[13] = A CellTox Green Cytotoxicity Assay to monitor cytotoxicity in HEK293 cells - 16 hour (AID 1224888); note: nearly all actives have a fitted effect of over 35% in size; note: potency is the fitted concentration of half-maximal effect
In short: as §3

[14] = qHTS assay to identify small molecule antagonists of the estrogen receptor alpha (ER-alpha) signaling pathway using the BG1 cell line in the presence of 0.1 nM 17-beta-estradiol - cell viability counter screen (AID 1259241); note: nearly all actives have a fitted effect of over 40% in size; note: potency is the fitted concentration of half-maximal effect; for activity change, negative = cytotoxicity: % is set by controls: 0 for no effect and ±100 for the full control effect
In short: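 CellTiter-Fluor read (30 min, 37C) on ER-alpha/ERE-luc VM7Luc4E2 cells; 22 hr compound treatment; agonist 0.1 nM E2 final; same-well multiplex.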

[15] = qHTS RealTime-Glo MT Cell Viability Assay in HEK293 cells - 0 hour (AID 1224880); note: top concentration of the series differs between compounds; % is set by controls: 0 for no effect and ±100 for the full control effect; nearly all actives have a fitted effect of over 45% in size
In short: as §2

[16] = A CellTox Green Cytotoxicity Assay to monitor cytotoxicity in HEK293 cells - 8 hour (AID 1224884); note: nearly all actives have a fitted effect of over 35% in size; note: potency is the fitted concentration of half-maximal effect; for cytotoxicity increase: % is set by controls: 0 for no effect and ±100 for the full control effect
In short: as §3

[17] = qHTS RealTime-Glo MT Cell Viability Assay in HepG2 cells - 0 hour (AID 1224889)
In short: as §5

[18] = A CellTox Green Cytotoxicity Assay to monitor cytotoxicity in HepG2 cells - 8 hour (AID 1224890); note: nearly all actives have a fitted effect of over 45% in size; note: potency is the fitted concentration of half-maximal effect
In short: as §4

[19] = qHTS RealTime-Glo MT Cell Viability Assay in HepG2 cells - 8 hour (AID 1224873); note: nearly all actives have a fitted effect of over 55% in size; note: potency is the fitted concentration of half-maximal effect
In short: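 Real-time viability: cells seeded at 600 per well together with NanoLuc and cell-permeant prosubstrate, compounds added after 5 h incubation. Luminescence tracked at 0, 8, 16, 24, 32 and 40 h of exposure.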

[20] = A CellTox Green Cytotoxicity Assay to monitor cytotoxicity in HepG2 cells - 32 hour (AID 1224883); note: nearly all actives have a fitted effect of over 50% in size; note: potency is the fitted concentration of half-maximal effect
In short: as §4

CCCCCCCCCCOCC(O)CN (stereo not given)
active: Potency [1] 23.9 µM | Potency [2] 23.9 µM | Potency [3] 23.9 µM | Potency [4] 19 µM | Potency [5] 15.1 µM | Potency [6] 15.1 µM | Potency [7] 15.1 µM | Potency [8] 26.8 µM | Potency [10] 16.9 µM | Potency [11] 23.9 µM | Potency [12] 23.9 µM | Potency [13] 26.8 µM
inactive: Potency [9] | Potency [14]

Cc1cccc(C)c1NC(=O)CN1CCN(CCCC(c2ccc(F)cc2)c2ccc(F)cc2)CC1
inactive: Potency [15] | Potency [9] | Potency [16] | Potency [17] | Potency [14]
active: Potency [1] 10.7 µM | Potency [2] 10.7 µM | Potency [4] 26.8 µM | Potency [6] 23.9 µM | Potency [7] 23.9 µM | Potency [10] 21.3 µM | Potency [11] 10.7 µM | Potency [12] 10.7 µM | Potency [18] 16.9 µM

O=C1C=CC(=O)N1c1ccccc1
inactive: Potency [15] | Potency [9] | Potency [17]
active: Potency [19] 19.5 µM | Potency [2] 11 µM | Potency [3] 12.3 µM | Potency [4] 19.5 µM | Potency [5] 12.3 µM | Potency [6] 13.8 µM | Potency [7] 12.3 µM | Potency [8] 11 µM | Potency [20] 13.8 µM | Potency [16] 24.5 µM | Potency [10] 15.5 µM | Potency [11] 12.3 µM | Potency [12] 43.6 µM | Potency [13] 13.8 µM | Potency [18] 34.7 µM | Potency [14] 61.1 µM

CC1CCCNC1 (stereo not given)
inactive: Potency [19] | max response [2] -11.1% | Potency [3] | Potency [4] | Potency [5] | Potency [6] | Potency [7] | Potency [15] | Potency [8] | Potency [9] | Potency [20] | Potency [16] | Potency [10] | Potency [11] | Potency [12] | Potency [13] | Potency [17] | Potency [14]

N#CSCSc1nc2ccccc2s1
inactive: Potency [15] | Potency [9] | Potency [16] | Potency [13] | Potency [17] | Potency [14]
active: Potency [19] 49 µM | Potency [2] 19.5 µM | Potency [3] 11 µM | Potency [4] 54.9 µM | Potency [5] 30.9 µM | Potency [6] 43.6 µM | Potency [7] 21.9 µM | Potency [8] 12.3 µM | Potency [20] 24.5 µM | Potency [10] 43.6 µM | Potency [11] 15.5 µM | Potency [12] 21.9 µM

COC(=O)C1=C(C)NC(C)=C(C(=O)OCCCN2CCC(c3ccccc3)(c3ccccc3)CC2)C1c1cccc([N+](=O)[O-])c1 (stereo not given)
inactive: Potency [3] | Potency [4] | Potency [6] | Potency [15] | Potency [8] | Potency [9] | Potency [16] | Potency [13] | Potency [17] | Potency [18] | Potency [14]
active: Potency [1] 9.52 µM | Potency [2] 10.7 µM | Potency [11] 10.7 µM | Potency [12] 16.9 µM

S=C(SSSSSSC(=S)N1CCCCC1)N1CCCCC1
inactive: cytotoxicity increase [4] -6.85% [at 15.8 µM] | activity change, negative = cytotoxic [5] -24.5% [at 15.8 µM] | cytotoxicity [6] -0.0697% [at 15.8 µM] | activity change, negative = cytotoxicity [15] -11.8% [at 15.8 µM] | cytotoxicity [9] -6.55% [at 15.8 µM] | cytotoxicity increase [16] -0.556% [at 15.8 µM] | activity change [13] 19.1% [at 15.8 µM, hits give high values] | activity change, negative = cytotoxicity [17] -21.4% [at 15.8 µM] | cytotoxicity increase [18] -7.66% [at 15.8 µM]
active: Potency [1] 13.6 µM | Potency [2] 0.192 µM

CN(C)CCN1CCOCC1
inactive: Potency [19] | max response [2] 7.62% | Potency [3] | Potency [4] | Potency [5] | Potency [6] | Potency [7] | Potency [15] | Potency [8] | Potency [9] | Potency [20] | Potency [16] | Potency [10] | Potency [11] | Potency [12] | Potency [13] | Potency [17] | Potency [18] | Potency [14]

O=C1NC2CCCCN2C12CCN(CCCN1c3ccccc3CCc3ccc(Cl)cc31)CC2 (stereo not given)
active: Potency [1] 8.49 µM | Potency [2] 8.49 µM | Potency [3] 19 µM | Potency [4] 23.9 µM | Potency [6] 23.9 µM | Potency [7] 23.9 µM | Potency [8] 21.3 µM | Potency [20] 23.9 µM | Potency [11] 8.49 µM | Potency [12] 6.01 µM
inactive: Potency [15] | Potency [9] | Potency [16] | Potency [17]

CC=O
active: Potency [1] 4.57 µM | Potency [2] 0.324 µM | Potency [3] 57.5 µM | Potency [4] 57.5 µM | Potency [5] 45.7 µM | Potency [6] 45.7 µM | Potency [7] 25.7 µM | Potency [8] 51.3 µM | Potency [16] 57.5 µM | Potency [10] 51.3 µM | Potency [11] 0.575 µM | Potency [13] 57.5 µM | Potency [18] 57.5 µM
inactive: Potency [15] | Potency [9] | Potency [12] | Potency [17] | Potency [14]

CCCCCCC(C)Nc1ccc(Nc2ccccc2)cc1 (stereo not given)
active: Potency [1] 19.5 µM | Potency [2] 21.9 µM | Potency [11] 21.9 µM | Potency [12] 19.5 µM
inactive: Potency [3] | Potency [4] | Potency [6] | Potency [7] | Potency [8] | Potency [9] | Potency [16] | Potency [13] | Potency [18] | Potency [14]

CCCCCCCCCCCCN(CCO)CCO
inactive: Potency [14]
active: Potency [1] 48.8 µM | Potency [2] 38.7 µM | Potency [3] 54.7 µM | Potency [4] 43.5 µM | Potency [5] 43.5 µM | Potency [6] 24.4 µM | Potency [7] 19.4 µM | Potency [8] 54.7 µM | Potency [20] 17.3 µM | Potency [10] 48.8 µM | Potency [11] 43.5 µM

COc1ccccc1OCCNCC(O)COc1cccc2[nH]c3ccccc3c12 (stereo not given)
active: Potency [1] 16.9 µM | Potency [2] 10.7 µM | Potency [4] 23.9 µM | Potency [6] 26.8 µM | Potency [7] 23.9 µM | Potency [20] 23.9 µM | Potency [10] 23.9 µM | Potency [11] 10.7 µM | Potency [12] 16.9 µM
inactive: Potency [15] | Potency [9] | Potency [13] | Potency [17] | Potency [18]

From PubChem BioAssay (Tox21)
